For eight molecules, Percent Effect results are on record in ChEMBL document CHEMBL3988442, “University of Dundee, Small-Polar-MMV Screening Library” (2021).

Set-up in all cases: scale not given: direction of the effect not stated beside the values
In assay [1] the target is Protein translocase subunit SecA (Escherichia coli (strain K12)) (UniProt P10408). The assay can be described thus: Assay to Identify E. coli SecA ATPase Inhibitors. Type of assay: functional. The settings on record: 30 µM.
Assay [2] deals with T1, Ubiquitin-activating enzyme e1, putative (Leishmania donovani (strain BPK282A1)) (UniProt E9BSI1).
T1 sequence (whole entry): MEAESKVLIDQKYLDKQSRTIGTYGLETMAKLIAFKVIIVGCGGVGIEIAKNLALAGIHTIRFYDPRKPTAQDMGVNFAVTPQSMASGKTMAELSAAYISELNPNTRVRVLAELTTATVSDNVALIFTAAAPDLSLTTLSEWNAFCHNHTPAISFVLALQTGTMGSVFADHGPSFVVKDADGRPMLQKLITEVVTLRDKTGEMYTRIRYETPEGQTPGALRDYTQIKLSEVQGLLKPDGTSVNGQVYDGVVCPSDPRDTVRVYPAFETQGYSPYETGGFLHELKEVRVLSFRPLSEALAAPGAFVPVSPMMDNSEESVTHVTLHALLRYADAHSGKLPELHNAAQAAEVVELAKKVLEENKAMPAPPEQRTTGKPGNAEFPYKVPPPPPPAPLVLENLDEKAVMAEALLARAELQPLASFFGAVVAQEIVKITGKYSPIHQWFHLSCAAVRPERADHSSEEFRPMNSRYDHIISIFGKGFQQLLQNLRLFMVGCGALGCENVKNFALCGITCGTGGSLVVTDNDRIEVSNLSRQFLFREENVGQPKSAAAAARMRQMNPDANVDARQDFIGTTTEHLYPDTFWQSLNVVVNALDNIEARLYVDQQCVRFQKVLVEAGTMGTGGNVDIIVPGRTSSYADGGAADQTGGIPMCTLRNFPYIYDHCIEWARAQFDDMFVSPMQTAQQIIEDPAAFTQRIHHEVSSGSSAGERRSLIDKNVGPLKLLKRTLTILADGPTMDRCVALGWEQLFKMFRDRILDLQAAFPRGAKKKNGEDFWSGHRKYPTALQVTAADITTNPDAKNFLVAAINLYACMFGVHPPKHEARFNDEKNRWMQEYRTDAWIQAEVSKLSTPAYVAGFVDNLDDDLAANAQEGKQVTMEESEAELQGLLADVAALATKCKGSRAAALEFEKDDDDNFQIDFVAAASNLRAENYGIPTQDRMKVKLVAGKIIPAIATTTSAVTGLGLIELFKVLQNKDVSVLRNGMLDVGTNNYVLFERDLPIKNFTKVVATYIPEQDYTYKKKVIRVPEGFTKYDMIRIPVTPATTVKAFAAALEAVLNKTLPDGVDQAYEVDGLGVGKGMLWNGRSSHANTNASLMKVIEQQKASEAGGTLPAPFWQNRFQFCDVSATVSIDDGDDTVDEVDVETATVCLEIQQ
The assay can be described thus: Leishmania donovani Ubiquitin Activating Enzyme (LdE1). It is filed as functional. The settings on record: 30 µM.

For assay [3], the target named is AMP-activated protein kinase, AMPK (Homo sapiens) (UniProt P54646+O43741+P54619+Q9UGJ0+Q9Y478+Q13131+Q9UGI9). The assay is described as follows: AMP-dependent Kinase enzyme assay. An in vitro enzyme assay that detects ADP turnover that is directly proportional to AMPK activity. This uses naive AMPK that is activated during the assay with MK-8722. It is filed as functional. The settings on record: 30 µM.

Assay [4] addresses Sialic acid-binding Ig-like lectin 9 (Homo sapiens) (UniProt Q9Y336). The assay can be described thus: Hs-Siglec9 ALPHAscreen SOP 20170721. The note with it: 10 µM. (In Alpha technology, singlet oxygen from a donor bead excites a nearby acceptor bead.)
Another assay relates to Trypanosoma cruzi. The assay can be described thus: Trypanosoma cruzi phosphomannomutase and mannose-1-phosphate guanylyltransferase assay. Type of assay: functional. The settings on record: 10 µM.
The target of assay [5] is T2, Arginase-2, mitochondrial (Homo sapiens) (UniProt P78540).
T2 sequence (whole entry): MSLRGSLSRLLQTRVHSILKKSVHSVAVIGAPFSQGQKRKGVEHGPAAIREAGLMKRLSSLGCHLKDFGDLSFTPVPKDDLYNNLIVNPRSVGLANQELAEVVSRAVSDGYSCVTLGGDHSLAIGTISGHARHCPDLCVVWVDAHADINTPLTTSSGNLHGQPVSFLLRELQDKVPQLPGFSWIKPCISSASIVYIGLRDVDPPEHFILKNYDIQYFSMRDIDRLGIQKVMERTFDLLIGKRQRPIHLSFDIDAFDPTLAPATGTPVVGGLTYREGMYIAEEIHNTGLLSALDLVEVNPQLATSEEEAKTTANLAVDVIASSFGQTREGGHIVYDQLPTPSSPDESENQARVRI
The assay is described as follows: in vitro enzyme assay to detect the production of urea directly proportional to the activity of Arginase II. Further: in the data most compounds retested in dose-response had high values. Type of assay: functional. The note with it: 33.3 µM.

Assay [6] has as its target T3, Proteasome subunit beta (Trypanosoma cruzi) (UniProt O96673).
T3 sequence (whole entry): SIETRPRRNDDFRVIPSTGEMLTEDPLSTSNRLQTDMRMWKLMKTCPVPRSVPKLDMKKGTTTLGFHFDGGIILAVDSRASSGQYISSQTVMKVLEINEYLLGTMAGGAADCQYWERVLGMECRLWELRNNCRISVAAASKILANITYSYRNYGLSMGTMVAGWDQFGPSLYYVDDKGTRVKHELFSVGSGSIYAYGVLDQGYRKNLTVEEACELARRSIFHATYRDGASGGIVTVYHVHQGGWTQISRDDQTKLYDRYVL
The assay is described as follows: Trypanosoma cruzi proteasome chymotrypsin-like activity (TcProtChymo) assay. Further: in the data most compounds retested in dose-response had high values. It is filed as functional. The settings on record: 9.37 µM.

The next assay is filed under the species Homo sapiens. The assay can be described thus: To identify inhibition of the IFN signalling (Jak-Stat) pathway via expression of an eGFP reporter gene under the control of an IFN-stimulated response element (ISRE) containing MxA promoter. Type of assay: functional. The note with it: 30 µM.
Assay [7] has as its target T4, Tyrosyl-tRNA synthetase, putative (Trypanosoma cruzi (strain CL Brener)) (UniProt Q4DSP6).
T4 sequence (whole entry): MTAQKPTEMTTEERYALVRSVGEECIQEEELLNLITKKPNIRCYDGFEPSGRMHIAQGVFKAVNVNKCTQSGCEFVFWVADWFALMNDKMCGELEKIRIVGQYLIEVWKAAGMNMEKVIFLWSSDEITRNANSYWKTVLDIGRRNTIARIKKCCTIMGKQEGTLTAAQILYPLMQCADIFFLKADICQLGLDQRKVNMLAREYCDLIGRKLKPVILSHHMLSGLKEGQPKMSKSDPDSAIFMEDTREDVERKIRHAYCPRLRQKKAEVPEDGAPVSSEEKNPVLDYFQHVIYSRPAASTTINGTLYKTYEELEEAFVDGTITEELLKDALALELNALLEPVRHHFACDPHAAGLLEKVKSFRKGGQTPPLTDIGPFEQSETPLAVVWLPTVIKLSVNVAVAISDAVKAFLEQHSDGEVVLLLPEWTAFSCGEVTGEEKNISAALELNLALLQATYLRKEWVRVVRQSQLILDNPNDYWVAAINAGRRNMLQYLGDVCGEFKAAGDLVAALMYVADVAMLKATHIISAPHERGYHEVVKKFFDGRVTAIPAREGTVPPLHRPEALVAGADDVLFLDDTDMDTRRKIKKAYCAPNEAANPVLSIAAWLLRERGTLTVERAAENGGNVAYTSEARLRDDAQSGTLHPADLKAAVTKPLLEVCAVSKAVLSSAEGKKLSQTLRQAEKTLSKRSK
The assay is described as follows: Trypanosoma cruzi tyrosyl tRNA synthetase (TcYRS) _High Tyrosine SOP. Further: in the data most compounds retested in dose-response had high values. It is filed as functional. The note with it: 30 µM.

Assay [8] concerns the target T4, Tyrosyl-tRNA synthetase, putative (Trypanosoma cruzi (strain CL Brener)). The assay is described as follows: Trypanosoma cruzi tyrosyl tRNA synthetase (TcYRS) SOP. Type of assay: functional. The settings on record: 30 µM.
Assay [9] deals with Chromo domain-containing protein 1 (Saccharomyces cerevisiae (strain ATCC 204508 / S288c) (Baker's yeast)) (UniProt P32657). The assay can be described thus: ScCHD-1 Enzyme Inhibition Assay. Further: in the data most compounds retested in dose-response had high values. Type of assay: functional. The note with it: 30 µM.

For some of these results: Measured potencies and affinities stand elsewhere.

Sequence of Chromo domain-containing protein 1 (Saccharomyces cerevisiae (strain ATCC 204508 / S288c) (Baker's yeast)) (P32657 whole entry, the tested form may be a part): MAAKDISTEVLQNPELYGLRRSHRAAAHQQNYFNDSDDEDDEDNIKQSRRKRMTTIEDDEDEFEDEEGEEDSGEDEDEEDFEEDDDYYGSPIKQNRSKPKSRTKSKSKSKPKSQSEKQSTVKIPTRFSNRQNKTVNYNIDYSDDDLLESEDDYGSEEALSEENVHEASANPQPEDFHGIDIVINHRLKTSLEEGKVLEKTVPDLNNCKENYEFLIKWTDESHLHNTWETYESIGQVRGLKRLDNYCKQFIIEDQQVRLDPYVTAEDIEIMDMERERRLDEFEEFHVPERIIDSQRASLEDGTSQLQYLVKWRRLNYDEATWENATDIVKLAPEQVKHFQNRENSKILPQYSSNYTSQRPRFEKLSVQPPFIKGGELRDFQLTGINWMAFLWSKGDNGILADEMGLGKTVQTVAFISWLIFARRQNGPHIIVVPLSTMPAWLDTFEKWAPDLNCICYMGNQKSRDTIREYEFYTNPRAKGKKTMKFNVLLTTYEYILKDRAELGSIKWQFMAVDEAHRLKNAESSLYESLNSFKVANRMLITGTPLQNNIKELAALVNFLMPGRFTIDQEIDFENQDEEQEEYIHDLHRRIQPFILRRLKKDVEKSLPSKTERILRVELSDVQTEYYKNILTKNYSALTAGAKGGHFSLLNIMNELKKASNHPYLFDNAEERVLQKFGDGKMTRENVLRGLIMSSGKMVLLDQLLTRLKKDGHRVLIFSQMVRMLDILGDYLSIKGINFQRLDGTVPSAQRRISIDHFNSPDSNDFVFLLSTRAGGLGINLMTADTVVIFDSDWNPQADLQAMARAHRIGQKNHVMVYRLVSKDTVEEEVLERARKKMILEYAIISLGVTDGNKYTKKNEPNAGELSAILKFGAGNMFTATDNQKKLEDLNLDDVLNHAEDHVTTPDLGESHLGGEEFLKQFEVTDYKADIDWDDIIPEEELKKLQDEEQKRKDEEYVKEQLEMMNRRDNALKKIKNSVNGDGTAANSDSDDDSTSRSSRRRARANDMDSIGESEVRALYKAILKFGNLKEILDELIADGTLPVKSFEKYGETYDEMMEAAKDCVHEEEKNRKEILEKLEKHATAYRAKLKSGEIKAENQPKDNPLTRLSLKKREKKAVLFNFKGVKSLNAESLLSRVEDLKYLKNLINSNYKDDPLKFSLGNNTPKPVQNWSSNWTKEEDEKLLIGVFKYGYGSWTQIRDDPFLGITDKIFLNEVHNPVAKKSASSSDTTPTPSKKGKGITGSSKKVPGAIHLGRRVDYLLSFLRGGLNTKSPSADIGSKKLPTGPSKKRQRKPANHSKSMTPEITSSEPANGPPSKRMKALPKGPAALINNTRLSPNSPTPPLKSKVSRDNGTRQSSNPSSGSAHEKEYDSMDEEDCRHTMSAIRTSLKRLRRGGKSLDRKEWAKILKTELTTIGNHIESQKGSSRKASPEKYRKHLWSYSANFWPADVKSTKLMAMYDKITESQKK
Sequence of Sialic acid-binding Ig-like lectin 9 (Homo sapiens) (Q9Y336 whole entry): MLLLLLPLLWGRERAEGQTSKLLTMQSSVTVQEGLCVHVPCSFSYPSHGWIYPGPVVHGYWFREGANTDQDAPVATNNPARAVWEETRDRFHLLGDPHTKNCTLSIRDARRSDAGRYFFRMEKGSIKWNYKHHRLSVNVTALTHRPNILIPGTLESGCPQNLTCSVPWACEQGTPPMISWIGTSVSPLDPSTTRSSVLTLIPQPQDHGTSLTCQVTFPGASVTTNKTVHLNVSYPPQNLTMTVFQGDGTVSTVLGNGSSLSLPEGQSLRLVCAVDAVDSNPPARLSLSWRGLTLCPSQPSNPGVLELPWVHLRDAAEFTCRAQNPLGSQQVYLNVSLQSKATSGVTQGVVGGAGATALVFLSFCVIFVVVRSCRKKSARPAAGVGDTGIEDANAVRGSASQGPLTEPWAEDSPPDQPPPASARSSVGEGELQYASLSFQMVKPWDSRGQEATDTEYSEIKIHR
Sequence of Protein translocase subunit SecA (Escherichia coli (strain K12)) (P10408 whole entry): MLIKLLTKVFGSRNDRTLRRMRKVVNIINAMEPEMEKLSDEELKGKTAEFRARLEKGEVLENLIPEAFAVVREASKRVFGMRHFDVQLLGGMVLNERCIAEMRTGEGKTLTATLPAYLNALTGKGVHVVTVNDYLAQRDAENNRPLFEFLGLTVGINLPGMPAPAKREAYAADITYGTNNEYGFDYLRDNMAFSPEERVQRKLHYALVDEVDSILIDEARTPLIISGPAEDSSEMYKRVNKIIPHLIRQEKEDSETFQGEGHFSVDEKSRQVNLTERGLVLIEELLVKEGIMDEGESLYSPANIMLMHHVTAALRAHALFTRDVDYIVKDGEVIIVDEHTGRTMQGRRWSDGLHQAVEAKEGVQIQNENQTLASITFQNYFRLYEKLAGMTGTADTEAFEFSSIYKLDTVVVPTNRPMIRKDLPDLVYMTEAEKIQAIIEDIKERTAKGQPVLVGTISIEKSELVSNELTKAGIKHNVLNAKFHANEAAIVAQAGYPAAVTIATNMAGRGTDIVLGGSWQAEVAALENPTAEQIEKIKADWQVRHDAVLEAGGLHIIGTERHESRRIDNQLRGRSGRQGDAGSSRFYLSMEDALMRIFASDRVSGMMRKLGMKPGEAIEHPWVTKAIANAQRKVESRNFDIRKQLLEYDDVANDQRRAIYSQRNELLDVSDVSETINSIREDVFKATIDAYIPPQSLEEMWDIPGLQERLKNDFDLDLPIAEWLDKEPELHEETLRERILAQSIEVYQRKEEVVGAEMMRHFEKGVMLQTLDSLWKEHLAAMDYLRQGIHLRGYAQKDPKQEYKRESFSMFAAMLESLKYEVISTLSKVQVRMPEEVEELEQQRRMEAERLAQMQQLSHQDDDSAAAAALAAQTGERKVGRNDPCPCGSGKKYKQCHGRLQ

For the molecule `COCCC(=O)N1CC2(CCN(Cc3cccc(Cl)c3)CC2)C1`, the Percent Effect in [1] is -1.79%; in [2] it was 5.33%; in assay [3] it was 5.28%; in assay [4], 2.57%; in the assay on Trypanosoma cruzi, -7.09%; in [5] it was 3.03%. Moreover, the Percent Effect in assay [6] was 10.8%; in the assay listed under Homo sapiens, 6%; in assay [7], 4.25%; in assay [8], 11.5%; in assay [9] it was -4.02%.

As for `CC(C(=O)N1CCCN(c2ncccc2C#N)CC1)n1cccn1` (stereo not drawn), the Percent Effect in assay [1] is -3.42%; in assay [2], 10.5%; in assay [3], 0.522%; in assay [4], -3.82%; in the assay with Trypanosoma cruzi, -6.63%; in assay [5], 4.68%. Further, the Percent Effect in assay [6] was 4.32%; in the assay listed under Homo sapiens it was 3.06%; in assay [7] it was 5.42%; in assay [8], 11.1%; in assay [9], -6.77%.

As for `CCC(=O)Nc1ccc2c(c1)CN(C(=O)c1ccco1)CC2`, the Percent Effect in assay [1] is -1.48%; in [2], 15.6%; in [3] it was 8.06%; in assay [4], -13%; with Trypanosoma cruzi, -1.48%; in [5] it was -1.94%. In addition, the Percent Effect in [6] was 9.4%; in the assay listed under Homo sapiens, 33.1%; in assay [7] it was 3.17%; in assay [8] it was 14.1%; in assay [9] it was -8.67%.

Take `CC(C)(C)C(=O)Cn1nc(-c2ccccc2F)ccc1=O`: the Percent Effect in assay [1] was -3.18%; in assay [2], 6.67%; in assay [3], 5.01%; in assay [4] it was 9.44%; in the assay on Trypanosoma cruzi, 0.393%; in assay [5] it was -10%. The Percent Effect in assay [6] is 16.6%; in the assay filed under Homo sapiens, 5.03%; in [7] it was 5.29%; in [8] it was 10.3%; in [9], -6.12%.

On to `CCc1nc(CN2CCCC(NCc3ccc(C(N)=O)cc3)C2)no1` (stereo not drawn), for which the Percent Effect in [1] is -4.14%; in assay [2], 2.53%; in assay [3], -1.56%; in assay [4], 9.52%; in the assay with Trypanosoma cruzi, 2.93%; in assay [5] it was 1.14%. In addition, the Percent Effect in assay [6] is -0.246%; in the assay listed under Homo sapiens, 12.3%; in [7], -0.493%; in [8], 1.27%; in assay [9], -2.88%.

As for `COCCn1cc(C(=O)N2CCCC2c2cccc(F)c2)ccc1=O` (stereo not drawn), the Percent Effect in assay [1] was 1.54%; in assay [2], -5.41%; in assay [3], -0.655%; in assay [4], 0.523%; with Trypanosoma cruzi, -2.7%; in assay [5], 2.38%. Also, the Percent Effect in [6] is 7.07%; in the assay listed under Homo sapiens, -0.304%; in [7], -2.65%; in assay [8], -56.1%; in assay [9], -2.35%.

For the molecule `CCn1nnc2c1C(COC)CN(Cc1ccsc1)C2` (stereo not drawn), the Percent Effect in [1] was -6.4%; in assay [2] it was 5.41%; in assay [3], 1.42%; in assay [4] it was -2.12%; in the assay with Trypanosoma cruzi, -5.77%; in assay [5] it was -2.73%. In addition, the Percent Effect in [6] is 10.2%; in the assay filed under Homo sapiens, -14.5%; in assay [7], 2.15%; in assay [8], 3.7%; in [9], -3.53%.

Consider `Cc1noc(C(C)C)c1C(=O)NCC(c1ccsc1)N(C)C` (stereo not drawn), for which the Percent Effect is -1.69% in assay [1]; 15.2% in assay [2]; 2.11% in assay [3]; -4.7% in assay [4]; -5.19% with Trypanosoma cruzi; -1.52% in assay [5]. Besides, the Percent Effect in assay [6] was 13.3%; in the assay listed under Homo sapiens, 32.5%; in assay [7], 1.48%; in assay [8], 11.4%; in [9], -5.47%.
